# “And” between values parts separate entries of the source, which are not always exact repeats. Equal values may be shown once. Records with an inconclusive call do not appear. The source made the active and inactive calls. Unless noted, calls come from the whole dose curve; as a rule, active = well fitted curve in the direction sought with a large enough effect; inconclusive = small, poorly fitted or top-dose-only effect, or another doubt; inactive = no such curve, though single readings can be large; an effect the other way counts as inactive or inconclusive.
# Legend:
# [1] = molecular target: T1, Hexokinase-4 (Homo sapiens) + Glucokinase regulatory protein (Homo sapiens) (UniProt P35557+Q14397); assay: qHTS assay for inhibitors of recombinant human GCK-GKRP interaction: Diaphorase-coupled assay (AID 743205); conditions: G6PDH/diaphorase resorufin fluorescence; series mostly up to 57.5 µM
# Outline: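 Resorufin fluorescence (525/590 nm), read each minute over 30 min, reports GCK activity coupled via G6PDH and diaphorase. Reaction: 10 nM GST-GCK, 10 nM FLAG-GKRP, 5 mM glucose, 0.4 mM ATP, 0.15 mM NADP+, 0.1 mM resazurin.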
# [2] = molecular target: T1, Hexokinase-4 (Homo sapiens) + Glucokinase regulatory protein (Homo sapiens); assay: qHTS assay for inhibitors of recombinant human GCK-GKRP interaction: ADP-Glo assay (AID 743206); conditions: ADP-Glo luminescence, 60 min, 0% = vehicle-only wells with enzyme present; series mostly up to 76.9 µM;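 note: plate controls were DMSO plus enzyme for no effect and no enzyme for full effect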
# Outline: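 Pin-transferred compounds meet a 15 nM GST-GCK/15 nM FLAG-GKRP/2 uM S6P mix (dispense concentrations). ATP is then added to 0.4 mM final with 5 mM glucose, and the reaction runs 60 min at room temperature. ADP is quantified luminescently.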
# [3] = molecular target: T1, Hexokinase-4 (Homo sapiens) + Glucokinase regulatory protein (Homo sapiens); assay: qHTS assay for inhibitors of recombinant human GCK-GKRP interaction: HTRF assay (AID 743207); conditions: recombinant GCK-GKRP HTRF binding, 60 min, with sorbitol-6-phosphate; series mostly up to 57.5 µM;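 note: 0% = DMSO with GCK present and -100% = DMSO wells lacking GCK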
# Outline: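 HTRF read-out (ex 320 nm; 615/665 nm emission) after 60 min RT equilibration of 5 nM GST-GCK, 5 nM FLAG-GKRP, 2 uM S6P, compound and anti-FLAG/anti-GST detection antibodies; signal normalized between DMSO wells with and without GCK.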
# [4] = qHTS Assay for Identifying Gametocytocidal Compounds (AID 743244); note: potency is the fitted concentration of half-maximal effect;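 for max response: % is set by controls: 0 for no effect and ±100 for the full control effect; actives lower the fluorescent signal which means gametocytes are killed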; conditions: P. falciparum 3D7 stage III-V gametocytes, alamarBlue, 72 h; max response: stronger effect = lower value
# Outline: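 P. falciparum 3D7 stage III–V gametocytes (20,000 cells/well) were exposed to compounds for 72 h at 37 °C, 5% CO2. AlamarBlue was then added for 24 h; decreased resorufin fluorescence (Ex 525/Em 598 nm) indicated loss of viability.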
# [5] = qHTS profiling for inhibitors of Plasmodium falciparum (3D7) proliferation (AID 743322; call rule not given here;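 note: infected erythrocytes exposed to compound for 72 h before lysis; 100% = DMSO vehicle wells and 0% = 0.29 µM artemisinin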); conditions: P. falciparum 3D7 proliferation; at 28.7 µM (top of the series) unless noted
# Outline: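 Parasite DNA was quantified by SYBR Green I fluorescence (ex 485, em 535 nm) after overnight lysis in saponin/Triton buffer at room temperature. Cultures at 0.3% parasitemia and 2.5% hematocrit were first exposed to compound for 72 h at 37 C; signals were normalised to artemisinin (0.29 uM) and vehicle wells.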
# [6] = qHTS profiling for inhibitors of Plasmodium falciparum (DD2) proliferation (AID 743323; call rule not given here); conditions: lower = more inhibition; at 28.7 µM (top of the series) unless noted
# Outline: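 Parasite DNA quantified by SYBR Green fluorescence (ex 485, em 535 nm) after saponin/Triton lysis and overnight dark incubation. Cultures: 0.3% parasitemia, 2.5% hematocrit, 72 h, 37 C; data scaled between DMSO and 0.29 uM artemisinin.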
# [7] = qHTS assay for small molecule antagonists of the retinoid-related orphan receptor gamma (ROR-gamma) signaling pathway - cell viability counter screen (AID 720652; active = well fitted curve in the direction sought with a large enough effect in the repeat runs; an effect the other way counts as inactive or inconclusive;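 note: CHO reporter cells with doxycycline-induced ROR-gamma expression; compound exposure lasted 16 hr before ATP read; % is set by controls: 0 for no effect and ±100 for the full control effect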); conditions: RORgamma reporter cell line viability counter screen; series mostly up to 92.2 µM
# Outline: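 Cytotoxicity counter screen: intracellular ATP (CellTiter-Glo luminescence) measured in the doxycycline-induced CHO RORE-luciferase reporter line after 16 hr compound exposure at 37 C, 5% CO2.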
# [8] = qHTS assay for small molecule agonists of the antioxidant response element (ARE) signaling pathway measured by Nrf2-dependant transcriptional activity - cell viability counter screen (AID 720653; active = well fitted curve in the direction sought with a large enough effect in the repeat runs; an effect the other way counts as inactive or inconclusive; note: % is set by controls: 0 for no effect and ±100 for the full control effect); conditions: ARE-bla HepG2 viability, CellTiter-Glo ATP luminescence, 16 h; stronger effect = lower value
# Outline: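 ARE-bla HepG2 cells treated with compounds for 16 h at 37C; this counter screen measures viability as intracellular ATP by CellTiter-Glo luminescence after 30 min at room temperature.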
# [9] = qHTS assay for cell viability of HEK293 cells (AID 743288); conditions: ATP luminescence (CellTiter-Glo), 18 h, stronger effect = lower value; note: % is set by controls: 0 for no effect and ±100 for the full control effect; nearly all actives have a fitted effect of over 50% in size
# Outline: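 ATP luminescence (CellTiter-Glo) reports metabolically competent cell number after parental HEK293 cells, 2,000/well, were treated with DMSO-dissolved compounds for 18 h at 37 C; reagent incubation 30 min, room temperature.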
# [10] = qHTS assay for cell viability of the p53RE-bla HCT-116 cell line (AID 743292); conditions: p53RE-bla HCT-116 viability, ATP luminescence, 16 h; series mostly up to 95 µM; note: % is set by controls: 0 for no effect and ±100 for the full control effect; nearly all actives have a fitted effect of over 55% in size
# Outline: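 Intracellular ATP of p53RE-bla HCT-116 cells measured by luciferase luminescence following 16 h compound incubation at 37 C; DMSO-only wells served as vehicle controls.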
# T1 sequence (P35557 whole entry, looked up): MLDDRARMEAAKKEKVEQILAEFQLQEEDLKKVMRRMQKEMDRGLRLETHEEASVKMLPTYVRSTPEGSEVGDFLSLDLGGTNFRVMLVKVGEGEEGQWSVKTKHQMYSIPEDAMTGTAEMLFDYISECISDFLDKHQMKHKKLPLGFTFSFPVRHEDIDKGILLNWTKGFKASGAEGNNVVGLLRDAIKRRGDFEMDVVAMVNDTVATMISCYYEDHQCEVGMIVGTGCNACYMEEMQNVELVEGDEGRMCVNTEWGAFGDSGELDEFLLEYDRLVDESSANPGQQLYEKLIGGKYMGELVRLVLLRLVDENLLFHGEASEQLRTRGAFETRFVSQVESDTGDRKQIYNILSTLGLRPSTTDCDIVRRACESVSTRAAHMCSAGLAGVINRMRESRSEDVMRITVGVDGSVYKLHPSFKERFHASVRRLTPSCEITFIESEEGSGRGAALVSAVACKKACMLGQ
# T1 sequence (Q14397 whole entry, looked up): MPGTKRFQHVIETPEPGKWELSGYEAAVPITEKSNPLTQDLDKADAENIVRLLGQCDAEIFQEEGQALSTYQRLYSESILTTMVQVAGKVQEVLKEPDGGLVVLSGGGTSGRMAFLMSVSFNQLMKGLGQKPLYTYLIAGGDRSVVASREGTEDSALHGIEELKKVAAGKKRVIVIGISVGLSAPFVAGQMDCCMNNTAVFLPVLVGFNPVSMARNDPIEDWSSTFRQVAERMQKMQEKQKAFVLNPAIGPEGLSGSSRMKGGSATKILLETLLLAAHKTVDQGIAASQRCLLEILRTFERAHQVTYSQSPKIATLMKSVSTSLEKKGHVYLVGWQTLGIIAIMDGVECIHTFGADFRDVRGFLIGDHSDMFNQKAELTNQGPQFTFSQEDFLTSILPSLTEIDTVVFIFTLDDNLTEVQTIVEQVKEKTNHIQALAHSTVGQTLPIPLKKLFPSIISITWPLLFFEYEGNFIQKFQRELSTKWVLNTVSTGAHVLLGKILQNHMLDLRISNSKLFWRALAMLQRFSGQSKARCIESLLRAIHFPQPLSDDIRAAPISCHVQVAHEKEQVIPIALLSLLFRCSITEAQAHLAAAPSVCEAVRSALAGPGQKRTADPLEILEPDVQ
structure (smiles),measurement,setting,value
C=CCc1cccc(C=NNC(=O)CN2CCN(Cc3ccccc3)CC2)c1O,outcome,[1],inactive
same,outcome,[2],inactive
same,outcome,[3],inactive
CC(C)C[C@H](NC(=O)c1cc2ccccc2s1)C(=O)N1CCN(C(=O)[C@H](CO)NS(=O)(=O)c2ccc(Cl)cc2Cl)CC1,max response,[4],4.85% (inactive)
same,remaining parasite growth % (stronger effect = lower value),[5],17.9%
same,"activity, percent of control",[6],27.2%
C[C@@H]1C[C@H]2[C@@H]3CCC4=CC(=O)C=C[C@]4(C)[C@@]3(F)[C@@H](O)C[C@]2(C)[C@@]1(O)C(=O)CO,outcome,[7],inactive
same,max response,[8],-1.58% (inactive) and -7.2% (inactive)
same,max response,[9],-1.33% (inactive) and -8.25% (inactive)
same,outcome,[10],inactive
O=C(O)c1nc(=O)[nH]c(=O)[nH]1,max response,[4],15.4% (inactive)
COc1nc(C)cnc1NS(=O)(=O)c1cccnc1-c1ccc(-c2nnco2)cc1,max response,[4],18.4% (inactive)
same,remaining parasite growth % (stronger effect = lower value),[5],63.7%
same,"activity, percent of control",[6],88%
NCC1CCC(C(=O)O)CC1 (stereo not given),max response,[4],-0.776% (inactive)
O=C(Nc1cccc2c(=O)cc(-c3nn[nH]n3)oc12)c1ccc(OCCCCc2ccccc2)cc1,max response,[4],38.4% (inactive)
N#CC(c1ccc(Cl)cc1)c1c(Cl)cc(-n2ncc(=O)[nH]c2=O)cc1Cl (stereo not given),max response,[4],-5.57% (inactive)
CNC(=O)c1cc(Oc2ccc(NC(=O)Nc3ccc(Cl)c(C(F)(F)F)c3)c(F)c2)ccn1,max response,[4],21.4% (inactive)
same,remaining parasite growth % (stronger effect = lower value),[5],1.04%
same,"activity, percent of control",[6],5.46%
Cc1csc(-c2nnc(Nc3ccc(Oc4ncccc4-c4ccnc(N)n4)cc3)c3ccccc23)c1,max response,[4],10.6% (inactive)
same,remaining parasite growth % (stronger effect = lower value),[5],93.3%
same,"activity, percent of control",[6],85.6%
Cc1ccc(C(=O)N(CCCN)[C@@H](c2nc3cc(Cl)ccc3c(=O)n2Cc2ccccc2)C(C)C)cc1,Potency,[4],18700 nM (active)
same,remaining parasite growth % (stronger effect = lower value),[5],-0.752%
same,"activity, percent of control",[6],0.933%
CO[C@H]1O[C@@H]2O[C@@]3(C)CC[C@@H]4[C@@H](C)CC[C@@H]([C@H]1C)[C@@]24OO3,Potency,[4],11.8 nM (active)
CC(O)=C(C#N)C(=O)Nc1ccc(C(F)(F)F)cc1,max response,[4],27.1% (inactive)
same,remaining parasite growth % (stronger effect = lower value),[5],89.8%
same,"activity, percent of control",[6],95.5%
CCCCN(CCCC)CC(O)c1cc(Cl)cc2c1-c1ccc(Cl)cc1C2=Cc1ccc(Cl)cc1 (stereo not given),Potency,[4],59 nM (active)
C[C@H]1O[C@@H](n2cc(F)c(=O)[nH]c2=O)[C@H](O)[C@H]1O,outcome,[1],inactive
same,outcome,[2],inactive
same,outcome,[3],inactive
same,max response,[4],6.51% (inactive)
COc1ccnc(CS(=O)c2nc3ccc(OC(F)F)cc3[nH]2)c1OC (stereo not given),max response,[4],7.9% (inactive)
CC(C)(CO)[C@@H](O)C(=O)NCCC(=O)O,max response,[4],-8.71% (inactive)
COC(=O)Nc1ccc(-c2nc(N3CCOCC3)c3cnn(C4CCN(C(=O)OC)CC4)c3n2)cc1,max response,[4],6.16% (inactive)
same,remaining parasite growth % (stronger effect = lower value),[5],3.29%
same,"activity, percent of control",[6],7.64%
CC(C)n1c(C=C[C@H](O)C[C@H](O)CC(=O)O)c(-c2ccc(F)cc2)c2ccccc21,max response,[4],-4.13% (inactive)
Cc1c(C(=O)Nc2ccc(N3C[C@@H](C)O[C@@H](C)C3)nc2)cccc1-c1ccc(OC(F)(F)F)cc1,max response,[4],0.51% (inactive)
same,remaining parasite growth % (stronger effect = lower value),[5],72.2%
same,"activity, percent of control",[6],72.3%
CC[C@H](C)C(=O)O[C@H]1C[C@H](O)C=C2C=C[C@H](C)[C@H](CC[C@@H](O)C[C@@H](O)CC(=O)O)[C@H]21,max response,[4],-1.33% (inactive)
NS(=O)(=O)c1cc(Cl)c(Cl)c(S(N)(=O)=O)c1,max response,[4],-4.73% (inactive)
CC(C)CN(C[C@@H](O)[C@H](Cc1ccccc1)NC(=O)O[C@H]1CO[C@H]2OCC[C@H]21)S(=O)(=O)c1ccc(N)cc1,max response,[4],-5.35% (inactive)
COc1ccc(-c2nc3ccc(C4=NNC(=O)CC4C)cc3[nH]2)cc1 (stereo not given),max response,[4],13.2% (inactive)
CC(C)(C)c1[nH]cnc1C=c1[nH]c(=O)c(=Cc2ccccc2)[nH]c1=O,max response,[4],-26.5% (inactive)
Cn1cc(-c2ccc3nnc(Sc4ccc5ncccc5c4)n3n2)cn1,max response,[4],-16.9% (inactive)
same,remaining parasite growth % (stronger effect = lower value),[5],74.3%
same,"activity, percent of control",[6],95.2%
CCCCn1c(=O)n(Cc2ccccc2F)c(=O)c2[nH]c(Cc3ccc(NC(C)=O)cc3)nc21,max response,[4],66.3% (inactive)
same,remaining parasite growth % (stronger effect = lower value),[5],71.1%
same,"activity, percent of control",[6],63.7%
CN(C)CCCNC(=O)c1ccc(-c2cc(O)c3ncccc3c2)cc1,Potency,[4],2960 nM (active)
same,remaining parasite growth % (stronger effect = lower value),[5],3.59%
same,"activity, percent of control",[6],5.19%
COc1cc2nccc(Oc3ccc(NC(=O)Nc4cc(C)on4)c(Cl)c3)c2cc1OC,max response,[4],19.1% (inactive)
same,remaining parasite growth % (stronger effect = lower value),[5],62.8%
same,"activity, percent of control",[6],62%
Cc1cc2c(cc1C1(c3ccc(C(=O)O)cn3)CC1)C(C)(C)CCC2(C)C,max response,[4],8.43% (inactive)
same,remaining parasite growth % (stronger effect = lower value),[5],101%
same,"activity, percent of control",[6],97.2%
CN(C)CCN(Cc1ccc(Cl)cc1)c1ccccn1,max response,[4],18.2% (inactive)

# Source: PubChem BioAssay (NCATS)
